Reference: PubChem BioAssay AID1159580 (chemical genetic matrix, 2015)
About 2,000 (36%) of roughly 5,500 compounds were called active. Not shown: some 18% with an inconclusive outcome. Cut-off read from the data, not from the text of the source: active = normalized growth mostly below about 0.91 (no sharp cut-off); inconclusive = no clear call, values can overlap the other calls; inactive = mostly above about 0.92. The list shows a part of the results.

Assay: chemical genetic growth profiling, strain panel (AID 1159580);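 note: tested at 20 µM; growth read once vehicle control cultures reached saturation at 30 °C; 1 = growth at the plate median or of vehicle wells; lower values mean less growth of the strain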
Details: growth OD

Measured: normalized growth

C#CCCCCCCCCCCCC(=O)CC(O)COC(C)=O (centres undefined)
active: S. cerevisiae deletion strains, locus YJR075W, strain HOC1, active compounds read low 0.771 | S. cerevisiae deletion strains, locus YKL190W, strain CNB1, active compounds read low 0.82 | S. cerevisiae deletion strains, locus YKR001C, strain vps1, active compounds read low 0.754 | S. cerevisiae deletion strains, locus YLR058C, strain SHM2, active compounds read low 0.86 | S. cerevisiae deletion strains, locus YLR262C, strain YPT6 (second series), active compounds read low 0.807 | S. cerevisiae deletion strains, locus YLR268W, strain sec22, active compounds read low 0.784 | S. cerevisiae deletion strains, locus YLR320W, strain mms22, active compounds read low 0.845 | S. cerevisiae deletion strains, locus YLR330W, strain CHS5, active compounds read low 0.753 | S. cerevisiae deletion strains, locus YLR418C, strain cdc73, active compounds read low 0.364 | S. cerevisiae deletion strains, locus YML032C, strain rad52, active compounds read low 0.86 | S. cerevisiae deletion strains, locus YMR223W, strain ubp8, active compounds read low 0.841 | S. cerevisiae deletion strains, locus YMR263W, strain SAP30, active compounds read low 0.848 | S. cerevisiae deletion strains, locus YNL067W, strain RPL9B, active compounds read low 0.742 | S. cerevisiae deletion strains, locus YNL071W, strain lat1, active compounds read low 0.748 | S. cerevisiae deletion strains, locus YNL153C, strain GIM3, active compounds read low 0.826 | S. cerevisiae deletion strains, locus YNL233W, strain BNI4, active compounds read low 0.685 | S. cerevisiae deletion strains, locus YNL298W, strain CLA4, active compounds read low 0.898 | S. cerevisiae deletion strains, locus YNL307C, strain MCK1, active compounds read low 0.166 | S. cerevisiae deletion strains, locus YOL147C, strain pex11, active compounds read low 0.71 | S. cerevisiae deletion strains, locus YOR061W, strain CKA2, active compounds read low 0.514 | S. cerevisiae deletion strains, locus YOR144C, strain elg1, active compounds read low 0.93 | S. cerevisiae deletion strains, locus YOR184W, strain ser1, active compounds read low 0.62 | S. cerevisiae deletion strains, locus YPL055C, strain LGE1, active compounds read low 0.612 | S. cerevisiae deletion strains, locus YPR163C, strain tif3, active compounds read low 0.626 | S. cerevisiae deletion strains, strain wtn01, active compounds read low 0.801 | S. cerevisiae strains, strain wild type, active compounds read low 0.83
inactive: S. cerevisiae deletion strains, locus YJR043C, strain POL32, active compounds read low 0.865 | S. cerevisiae deletion strains, locus YKL009W, strain mrt4, active compounds read low 0.901 | S. cerevisiae deletion strains, locus YKL068W, active compounds read low 0.977 | S. cerevisiae deletion strains, locus YKL085W, strain MDH1 (second series), active compounds read low 0.958 | S. cerevisiae deletion strains, locus YKL085W, strain MDH1, active compounds read low 0.958 | S. cerevisiae deletion strains, locus YKL160W, strain elf1, active compounds read low 0.969 | S. cerevisiae deletion strains, locus YKR026C, strain gcn3, active compounds read low 0.991 | S. cerevisiae deletion strains, locus YKR091W, strain srl3, active compounds read low 0.988 | S. cerevisiae deletion strains, locus YLL001W, strain dnm1, active compounds read low 1 | S. cerevisiae deletion strains, locus YLL026W, active compounds read low 0.995 | S. cerevisiae deletion strains, locus YLL041C, strain sdh2, active compounds read low 0.989 | S. cerevisiae deletion strains, locus YLR027C, strain aat2, active compounds read low 0.994 | S. cerevisiae deletion strains, locus YLR039C, strain RIC1, active compounds read low 0.688 | S. cerevisiae deletion strains, locus YLR102C, strain apc9, active compounds read low 0.97 | S. cerevisiae deletion strains, locus YLR221C, strain rsa3, active compounds read low 0.935 | S. cerevisiae deletion strains, locus YLR258W, strain gsy2, active compounds read low 0.972 | S. cerevisiae deletion strains, locus YLR262C, strain YPT6, active compounds read low 0.655 | S. cerevisiae deletion strains, locus YLR342W, strain FKS1 (second series), active compounds read low 0.794 | S. cerevisiae deletion strains, locus YLR342W, strain FKS1, active compounds read low 0.953 | S. cerevisiae deletion strains, locus YLR357W, strain rsc2, active compounds read low 1.01 | S. cerevisiae deletion strains, locus YLR370C, strain arc18, active compounds read low 0.978 | S. cerevisiae deletion strains, locus YLR371W, strain rom2, active compounds read low 0.964 | S. cerevisiae deletion strains, locus YLR384C, strain iki3, active compounds read low 0.996 | S. cerevisiae deletion strains, locus YML016C, strain PPZ1, active compounds read low 0.994 | S. cerevisiae deletion strains, locus YML120C, strain ndi1, active compounds read low 0.986 | S. cerevisiae deletion strains, locus YML124C, strain tub3, active compounds read low 0.974 | S. cerevisiae deletion strains, locus YMR058W, strain fet3, active compounds read low 0.97 | S. cerevisiae deletion strains, locus YMR078C, strain ctf18, active compounds read low 0.961 | S. cerevisiae deletion strains, locus YMR125W, strain sto1, active compounds read low 0.979 | S. cerevisiae deletion strains, locus YMR129W, active compounds read low 0.999 | S. cerevisiae deletion strains, locus YMR205C, strain PFK2, active compounds read low 0.893 | S. cerevisiae deletion strains, locus YMR231W, strain pep5, active compounds read low 0.957 | S. cerevisiae deletion strains, locus YMR307W, strain GAS1, active compounds read low 0.99 | S. cerevisiae deletion strains, locus YNL128W, strain TEP1, active compounds read low 0.872 | S. cerevisiae deletion strains, locus YNL209W, strain ssb2, active compounds read low 0.981 | S. cerevisiae deletion strains, locus YNL248C, strain rpa49, active compounds read low 0.973 | S. cerevisiae deletion strains, locus YNL250W, strain rad50, active compounds read low 0.989 | S. cerevisiae deletion strains, locus YNL271C, strain bni1, active compounds read low 0.965 | S. cerevisiae deletion strains, locus YNL322C, strain KRE1 (second series), active compounds read low 0.985 | S. cerevisiae deletion strains, locus YNL322C, strain KRE1, active compounds read low 0.971 | S. cerevisiae deletion strains, locus YNR049C, strain mso1, active compounds read low 0.982 | S. cerevisiae deletion strains, locus YNR052C, strain pop2, active compounds read low 0.931 | S. cerevisiae deletion strains, locus YOL006C, strain TOP1, active compounds read low 0.637 | S. cerevisiae deletion strains, locus YOL012C, strain htz1 0.999 | S. cerevisiae deletion strains, locus YOR001W, strain rrp6, active compounds read low 0.966 | S. cerevisiae deletion strains, locus YOR069W, strain VPS5, active compounds read low 0.978 | S. cerevisiae deletion strains, locus YOR070C, strain gyp1, active compounds read low 0.964 | S. cerevisiae deletion strains, locus YOR080W, strain dia2, active compounds read low 0.977 | S. cerevisiae deletion strains, locus YOR083W, strain WHI5, active compounds read low 0.967 | S. cerevisiae deletion strains, locus YOR106W, strain vam3, active compounds read low 0.889 | S. cerevisiae deletion strains, locus YOR136W, strain idh2, active compounds read low 0.929 | S. cerevisiae deletion strains, locus YOR265W, strain rbl2, active compounds read low 0.982 | S. cerevisiae deletion strains, locus YOR270C, strain vph1, active compounds read low 0.932 | S. cerevisiae deletion strains, locus YOR290C, strain snf2, active compounds read low 0.903 | S. cerevisiae deletion strains, locus YOR316C, strain cot1, active compounds read low 0.962 | S. cerevisiae deletion strains, locus YPL051W, strain arl3, active compounds read low 0.926 | S. cerevisiae deletion strains, locus YPL078C, strain atp4, active compounds read low 0.976 | S. cerevisiae deletion strains, locus YPL106C, strain sse1, active compounds read low 1.01 | S. cerevisiae deletion strains, locus YPL240C, strain hsp82, active compounds read low 0.977 | S. cerevisiae deletion strains, locus YPL241C, strain CIN2, active compounds read low 0.96 | S. cerevisiae deletion strains, locus YPR119W, strain clb2, active compounds read low 0.98 | S. cerevisiae deletion strains, locus YPR141C, strain kar3, active compounds read low 0.959 | S. cerevisiae deletion strains, locus YPR167C, strain met16, active compounds read low 0.947
